High-throughput results deposited in PubChem by National Center for Advancing Translational Sciences (NCATS).
Most compounds without a hit are left out; they make up all but 1.8% or so of the library.
GLP1R ag: qHTS of GLP-1 Receptor Agonists | HEK293 GLP-1R CRE-luciferase, luminescence, 4-6 h; cells express a hypersensitive GLP-1R form | Glucagon-like peptide 1 receptor (Homo sapiens), P43220 | hit rate 0.007% among 380,000 | Potency, µM (doses to about 45.6 µM), for inactives: at the highest dose activation, usual class: activators; note: % of control where 0% means no effect
PTHR1 agonist: qHTS for PTHR1 Agonists: Primary Screen | AID 743266, 2014 | Parathyroid hormone/parathyroid hormone-related peptide receptor (Homo sapiens), Q03431 | Potency, µM (titrated, usually from 115 µM), for inactives: at the top dose activation, usual class: activators | HEK293 GP2 PTHR1 cells, GloSensor cAMP luminescence, 1 h | hit rate 0.075% among 410,000; note: nearly all actives have a fitted effect of over 55% in size
Target sequence (Q03431 whole entry, looked up): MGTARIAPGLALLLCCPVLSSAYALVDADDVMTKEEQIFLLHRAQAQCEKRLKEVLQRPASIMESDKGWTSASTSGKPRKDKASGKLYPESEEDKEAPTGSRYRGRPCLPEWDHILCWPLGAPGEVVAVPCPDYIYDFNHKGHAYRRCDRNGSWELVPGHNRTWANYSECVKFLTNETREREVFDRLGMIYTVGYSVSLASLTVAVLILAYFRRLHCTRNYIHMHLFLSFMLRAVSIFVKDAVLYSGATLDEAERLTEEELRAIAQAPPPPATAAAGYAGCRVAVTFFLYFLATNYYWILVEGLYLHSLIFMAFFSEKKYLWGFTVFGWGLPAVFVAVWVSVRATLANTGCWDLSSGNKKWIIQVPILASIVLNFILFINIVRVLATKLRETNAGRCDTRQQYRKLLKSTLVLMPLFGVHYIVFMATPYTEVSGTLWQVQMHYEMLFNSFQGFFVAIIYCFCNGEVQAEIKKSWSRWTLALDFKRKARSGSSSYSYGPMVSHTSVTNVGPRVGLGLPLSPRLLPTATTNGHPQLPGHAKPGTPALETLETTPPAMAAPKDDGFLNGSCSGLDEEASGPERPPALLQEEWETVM
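HEK-293-derived GP2 cells expressing PTHR1 and a GloSensor cAMP reporter, 3,000/well, plated overnight, given luciferin plus IBMX (each 0.5 mM as added) for 1 h at 37 °C, then compound for 1 h at 37 °C. Luminescence was read after 15 min at room temperature.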
KAT2A inh: qHTS Assay for Inhibitors of GCN5L2. Histone acetyltransferase KAT2A (Homo sapiens), Q92830. GCN5L2 HAT assay, ThioGlo1 CoA-SH fluorescence. Potency, µM (doses to about 58.9 µM), without a hit: at the top dose activity change, negative = inhibition, usual class: inhibitors. hit rate 0.21% among 390,000. AID 504327, 2011; note: % is set by controls: 0 for no effect and ±100 for the full control effect
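qHTS, 1536-well. 20nM enzyme, pH 7.5 HEPES/EDTA/Tween-20 buffer; 15 min compound preinc., RT. Start: 75uM H3(1-25), 70uM AcCoA, 50uM ThioGlo1. Read Ex340/Em540 at t=0 (autofluorescence flag) and t=20 min.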
GLP1R inv ag: qHTS of GLP-1 Receptor Inverse Agonists (Inhibition Mode); HEK293 GLP-1R CRE-luciferase, luminescence, 24 h; GLP-1R form is constitutively active; Potency, µM (top dose mostly 38.3 µM), for the others: at the highest dose activity change, negative = inhibition, usual class: inhibitors; hit rate 1.6% among 410,000; note: % is set by controls: 0 for no effect and ±100 for the full control effect; nearly all actives have a fitted effect of over 55% in size
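Using stably transfected HEK293 (constitutively active GLP-1R, cAMP-luciferase reporter), compounds were incubated 24 hr and luciferase measured by luminescence.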
GLP1R cytotox: qHTS of GLP-1 Receptor Inverse Agonists: Cytotox Screen | HEK293 cAMP-luciferase reporter cells, luminescence, 24 h | Potency, µM (top dose mostly 38.3 µM), inactives show top-dose activity change, negative = inhibition, hits mostly inhibitors | hit rate 0.13% among 410,000;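 note: loss of luciferase light is scored as toxicity; % is set by controls: 0 for no effect and ±100 for the full control effect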
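Quantitative HTS format, 1536 wells, 200 cells/uL seeded. Compounds: 23 nL, 24 h, 37 °C. Detection: luciferase reagent, luminescence at 12 min RT; decreased signal taken as cytotoxic.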
RGS4 inhibitor: Inhibitors of Regulator of G Protein Signaling (RGS) 4: qHTS; Regulator of G-protein signaling 4 (Homo sapiens), P49798; Potency, µM (doses to about 114 µM), without a hit: top-dose activity change, negative = inhibition, hits mostly inhibitors; Transcreener GDP fluorescence polarization, RGS4-accelerated GTP hydrolysis; AID 504845, 2011; hit rate 0.039% among 390,000; note: % is set by controls: 0 for no effect and ±100 for the full control effect; nearly all actives have a fitted effect of over 75% in size
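MLSMR compounds (23 nl, pin-transferred) preincubated 10 min at room temperature with a 500nM (2x) first reagent, then RGS4 at 900nM (2x) plus Transcreener GDP mix added; fluorescence polarization (620/688 nm) read before and after 90 min at 30 °C.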
* hit, by the source's call; i = inactive; ? = inconclusive; / = no result given; [ ] = another dose, or the depositor's remark. Calls come from the whole dose curve; as a rule, active = well fitted curve in the direction sought with a large enough effect; inconclusive = small, poorly fitted or top-dose-only effect, or another doubt; inactive = no such curve, though single readings can be large; an effect the other way counts as inactive or inconclusive. Potency is the fitted concentration of half-maximal effect.

SMILES | GLP1R ag | PTHR1 agonist | KAT2A inh | GLP1R inv ag | GLP1R cytotox | RGS4 inhibitor
COc1ccc(-c2nc(CSCC(=O)N3CCN(C)CC3)c(C)o2)cc1OC | 6.4% | -23.7% | -7.2% | 17.9% | 1.8% | -10.9%
CCCC(=O)Oc1c(S(=O)(=O)c2ccc(C)cc2)c(C)nn1C(C)(C)C | -1.8% | -15.5% | -3.5% | 5.62µM* | ? | -12.2%
CCNC(=S)N1N=C2c3ccccc3CCC2C1c1ccc(F)cc1 (stereo not given) | -17.6% | -13.9% | -1.4% | 3.55µM* | ? | -4.7%
CC(C)(C)OC(=O)N(Cc1ccccc1)Cc1ccccc1OCc1cccc(NC(=O)C2CCC2)c1 | 13.1% | -9.3% | / | ? | 7.5% | -4.6%
Cc1ccc(S(=O)(=O)NC(C)(C)CN2CCC(Cc3ccccc3)CC2)cc1 | 2.6% | -26.7% | -7.0% | 2.51µM* | -29.5% | -7.1%
C#C[C@@]1(O)CCC2C3CCc4cc(O)ccc4C3CC[C@@]21C (stereo not given in full) | / | / | -3.2% | / | / | /
COCCN=c1scc(-c2ccccc2)n1/N=C/c1c[nH]c2ccccc12 | 13.6% | -54.7% | ? | 3.98µM* | -8.7% | 14.4%
CN1CCCC(C)(C(=O)Nc2cccc(Oc3ccccc3)c2)C1 (stereo not given) | 3.5% | -0.6% | / | 12.6µM* | 12.4% | /
COc1ccc(OC)c(NC(=O)Nc2nnc([C@@H]3O[C@H](CO)[C@@H](O)[C@H]3O)s2)c1 | -1.5% | -10.9% | / | 19.0% | -7.0% | /
Cc1c(C)n(Cc2ccccc2)c2ccc(C(=O)NCCCN3CCOCC3)cc12 | 18.7% | -8.7% | -0.9% | 1µM* | -23.6% | 5.0%[11.4 µM]
COCCNC(=O)C(OC(=O)c1nsc(Cl)c1Cl)C(C)C (stereo not given) | 7.2% | -1.5% | 2.1% | 5.1% | -12.3% | 24.3%
CCN1CCN(c2cc(C)c3cc(NC(=S)N(CC)CC)ccc3n2)CC1 | 13.4% | -9.7% | -0.3% | ? | ? | -32.5%
[N-]=C=C1C(=S)NC(=O)[C@H]([n+]2ccccc2)[C@H]1c1ccc(Cl)cc1 | 7.2% | i | 11.2µM* | 21.7% | -1.2% | ?
COC(=O)c1c(NC(=O)COC(=O)CNC(=O)c2cccc(OC(F)F)c2)sc(C)c1C | 2.1% | i | / | 2.6% | 1.4% | /
CCOC(=S)SCC(=O)Nc1nc(-c2ccccc2)cs1 | -2.7% | -28.5% | -5.2% | 0.0% | ? | -42.9%
CCOc1c(Cl)cc(C(=O)Nc2ccccc2-c2ccccc2)cc1Cl | -5.5% | -12.6% | -4.7% | 8.91µM* | 38.1% | -12.5%
COc1cccc(CC2(CO)CCCN(C/C=C/c3ccccc3OC)C2)c1 (stereo not given) | 3.4% | -6.6% | -13.3% | ? | -4.6% | -2.4%
CCOC(=O)c1c(/N=C/N(C)C)sc(/C=N/Nc2ccccc2)c1-c1ccccc1Cl | 10.2% | -11.1% | -3.0% | 3.55µM* | -7.2% | -21.1%
CCc1ccc(C(C)NC(=O)C2(C)CC2(Br)Br)cc1 (stereo not given) | -8.3% | -3.7%[57.5 µM] | 0.5% | 10µM* | -7.2% | -9.6%
OCCC1CN(CCCn2cccn2)CCN1C1CCCCC1 (stereo not given) | 4.5% | i | 25.1µM* | -10.1% | 11.1% | -3.1%
Cc1ccc(N(Cc2cc(=O)[nH]c3ccccc23)C(=O)CCl)c(C)c1 | -4.2% | -3.3% | -1.2% | 5.62µM* | -26.4% | -17.8%
NC(C(=O)O)c1cc(O)c(Cl)c(O)c1 (stereo not given) | / | / | 31.6µM* | / | / | i
